Experimental data: PubChem BioAssay AID1460 (National Center for Advancing Translational Sciences (NCATS), 2008)
Hit rate of the full screen: of about 270,000 compounds, about 5,800 (2.1%) were called active. Roughly 16% stayed inconclusive and do not appear here. Only a selection was taken, and actives are over-represented in it overall. Values without a mark were called inactive. Calls follow the shape of the dose curve; as a rule, active = well fitted inhibition curve with a large enough effect; inconclusive = small, poorly fitted or top-dose-only effect; inactive = flat fitted curve, though single readings scatter.

The molecules below were run against Microtubule-associated protein tau (Homo sapiens) (UniProt P10636) (assay: qHTS for Inhibitors of Tau Fibril Formation, Thioflavin T Binding). Details: recombinant tau K18 P301L (four-repeat tau fragment), heparin-induced fibrillization, ThT fluorescence; series mostly up to 57.4 µM; activity, negative = inhibition: at the top concentration.
In short: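 Recombinant human tau K18 fragment […] carrying P301L, 15 uM unlabeled plus 0.24 uM Alexa 594-labeled, was fibrillized with 20 uM heparin in 100 mM sodium acetate pH 7 for 6 hr at 37 C; 30 uM ThT fluorescence read after 1 hr.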
% is scaled to controls: 0 for no effect and ±100 for the full control effect; potency is read from the fitted curve at half-maximal effect.
Also: nearly all actives have a fitted effect of over 55% in size.

Sequence of Microtubule-associated protein tau (Homo sapiens) (P10636 561-689 P618L limits assumed): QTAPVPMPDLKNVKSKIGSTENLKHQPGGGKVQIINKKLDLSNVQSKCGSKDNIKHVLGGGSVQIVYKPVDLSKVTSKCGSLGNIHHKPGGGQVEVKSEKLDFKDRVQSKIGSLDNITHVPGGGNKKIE

| SMILES | activity, negative = inhibition [%] | Potency |
| --- | --- | --- |
| CC1CCN(c2ccc([N+](=O)[O-])cc2C(N)=O)CC1 | -10.4 |  |
| CCCN(CC(=O)Nc1ccc(C(N)=O)cc1)CC(=O)Nc1ccccc1C | -3.27 |  |
| Cc1oc2ncn(CC(C)C)c(=O)c2c1C(=O)N1CCN(c2ccccc2F)CC1 | 1.01 |  |
| Cc1cc2nn(-c3ccc(Cl)cc3)nc2cc1NC(=O)C(C)C | 4.08 |  |
| O=c1cc(CSc2ncn[nH]2)[nH]c2ccc(F)cc12 | -1.06 |  |
| O=C(Cc1ccccc1)Nc1sc2c(c1C(=O)Nc1ccc(Br)cc1)CCC2 | -1.03 |  |
| Cc1ccc2nc(COc3cccc(NC(=O)Nc4ccc(C)c(Cl)c4)c3)cc(=O)n2c1 | -13.6 |  |
| Cc1ccc(-c2nc3cccc(C)n3c2Nc2ccc3c(c2)OCCO3)cc1 | -16.2 |  |
| CN(C)/C=C1/C(=O)Nc2ccccc21 | -7.07 |  |
| COCCNC(=S)Nc1cc(S(=O)(=O)N2CCOCC2)ccc1N1CCCCC1 |  | 35.5 µM (active) |
| O=C(CSc1ccc(/C=N/NC(=O)c2cccc(F)c2)o1)Nc1ccccc1 | -17 |  |
| Cc1nn(C)c2c1c(C(F)(F)F)cc(=O)n2C(C)C(=O)NCc1ccc(Cl)cc1 (stereo not given) | -0.102 |  |
| Nc1nc(SCc2ccccc2Cl)n[nH]1 | -8 |  |
| Cc1ccc(NC(=O)C(=O)NCC(c2cccnc2)N2CCOCC2)cc1 (stereo not given) | -11.6 |  |
| O=C(c1ccc(Br)cc1)N(Cc1cccs1)c1ccc(F)cc1 | -14 |  |
| Cc1cccn2c(=O)c(C(=O)NC(C)c3ccccc3)cnc12 (stereo not given) | 5.77 |  |
| Cc1cc(OCC(=O)Nc2ncn[nH]2)c(C)c(C)c1Br | 1.95 |  |
| CCOC(=O)Cc1csc(NC(=O)CSc2nc(C)cc(=O)[nH]2)n1 |  | 28.2 µM (active) |
| CN(C)c1ccc(/C=C/C(=O)c2ccc(C(C)(C)C)cc2)cc1[N+](=O)[O-] | -1.69 |  |
| CSc1nc(=O)c2c(n1C)NC(=O)CC2c1ccccc1OC(C)C (stereo not given) | 5.27 |  |
| COc1cc(NC(=O)CSc2nc3nc(C)c(Cc4ccc(C)cc4)c(C)n3n2)cc(OC)c1OC | 4.12 |  |
| CCC1=Nc2cc(C(=O)NCCCOC(C)C)ccc2Sc2ccc(C)cc21 | 2.21 |  |
| CCOc1ccc(C(=O)Nc2ccc3nc4c(c(Nc5ccccc5OC)c3c2)CCCC4)cc1 |  | 14.1 µM (active) |
| c1ccc(Nc2n[nH]nc2-c2ccccc2)cc1 | -6.37 |  |
| CCSc1ncnc2c(C#N)c3n(c12)CCCCC3 | -2.45 |  |

| SMILES | activity, negative = inhibition [%] | Potency |
| --- | --- | --- |
| CCCN(CCC)C(=O)C1CCCN(c2ncnc3c2nc2n3CCCCC2)C1 (stereo not given) | -2.59 |  |
| Cc1ccnc(SCC(N)=O)n1 | -5.04 |  |
| Cc1ccc2c(c1)N(C(=O)CCC(=O)NCc1ccccc1F)CC(C)O2 (stereo not given) | 3.16 |  |
| COc1ccc(-c2noc(-c3ccc(N4CCN(c5ccccc5)CC4)c([N+](=O)[O-])c3)n2)cc1OC | -14.1 |  |
| O=c1c(=O)n(Cc2c(F)cccc2Cl)ccn1Cc1ccccc1 | -16.6 |  |
| CCCCOc1ccc(Cn2c(=O)oc3ccc(C)cc32)cc1OC | -3.17 |  |
| COc1ccc(-c2csc(N3CCN(Cc4ccc5c(c4)OCO5)CC3)n2)cc1 | -12.7 |  |
| CCOc1ccc(C2C(=O)N(C3CCCCC3)CC(=O)N2CCC2=CCCCC2)cc1OC (stereo not given) | 0.595 |  |
| COc1ccc(OCc2ccc(-c3nc(C#N)c(N4CCN(c5ccccc5)CC4)o3)o2)cc1 | -13 |  |
| COc1ccc(N2CCN(C3CC(=O)N(c4ccc5c(c4)OCCO5)C3=O)CC2)cc1 (stereo not given) | -18.6 |  |
| O=C(/C=C/Nc1ccccc1OC(F)(F)F)C(F)(F)F | 12.2 |  |
| COc1ccc2[nH]c3c(c2c1)CCN(C(=O)CCC1CCCC1)C3c1ccc(F)cc1 (stereo not given) | -10 |  |
| Cc1ccc(Cl)cc1NC(=O)CSc1nc2ccccc2nc1Cc1ccccc1 | 6.27 |  |
| O=C1CC(c2ccccc2)=NN1c1ccc([N+](=O)[O-])cc1 |  | 11.2 µM (active) |
| Cc1ccc(NC(=O)c2c(NC(=O)CCC(=O)O)sc3c2CCCCC3)cc1 |  | 25.1 µM (active) |
| CC1Cc2cc(S(=O)(=O)CCC(=O)NCc3ccc(Cl)cc3)ccc2N1C(=O)C1CC1 (stereo not given) | 6.6 |  |
| O=[N+]([O-])c1cccc(-c2nnc3c4ccccc4c4ccccc4n23)c1 | -15.2 |  |
| N#C/C(=C\C1=C(N2CCOCC2)C(=C\c2ccccc2)/CC1)C(=O)Nc1ccccc1F |  | 3.16 µM (active) |
| CC1CCN(S(=O)(=O)c2ccc3c(ccn3CCC(=O)NCc3ccc(N(C)C)cc3)c2)CC1 | -18.4 |  |
| CCCCOc1ccc(CN2C(=O)C(=O)c3cc(Br)cc(C)c32)cc1OC |  | 28.2 µM (active) |
| CCN1CCN(c2ncc3c(n2)CC(c2ccccc2O)CC3=O)CC1 (stereo not given) | -2.07 |  |
| CCc1nc(-c2cc(S(=O)(=O)N3CCN(c4ccc(OC)cc4)CC3)ccc2OC)no1 |  | 28.2 µM (active) |
| N#CCC(=O)N/N=C/c1ccc(SCC(=O)Nc2ccccc2)o1 |  | 25.1 µM (active) |
| COc1ccccc1CNC(=O)c1ccc(-n2c(C)cc3c2CCCC3)cc1 | -16.2 |  |
| COc1ccc(Cc2nc3ccc(C(=O)NCc4ccccc4Cl)cc3o2)cc1 | -9.09 |  |
